This passage reports inhibition results from ChEMBL document CHEMBL1961873, “Compounds: GSK PKIS; Assays: Nanosyn kinase panel” (2012).

In test [1] the target is RAC-alpha serine/threonine-protein kinase (Homo sapiens) (UniProt P31749). To be noted: at 0.1 µM.
For test [2] the target is unchanged. To be noted: at 1 µM.
Test [3] deals with RAC-beta serine/threonine-protein kinase (Homo sapiens) (UniProt P31751). The note with it: at 0.1 µM.
The target is the same in test [4]. To be noted: at 1 µM.
Test [5] has as its target RAC-gamma serine/threonine-protein kinase (Homo sapiens) (UniProt Q9Y243). The note with it: at 0.1 µM.
Test [6] has the same target. The note with it: at 1 µM.
Test [7] concerns the target G protein-coupled receptor kinase 6 (Homo sapiens) (UniProt P43250). To be noted: at 0.1 µM.
For test [8] the target is unchanged. The note with it: at 1 µM.
Test [9] concerns the target T1, Rhodopsin kinase GRK7 (Homo sapiens) (UniProt Q8WTQ7).
T1 sequence (whole entry): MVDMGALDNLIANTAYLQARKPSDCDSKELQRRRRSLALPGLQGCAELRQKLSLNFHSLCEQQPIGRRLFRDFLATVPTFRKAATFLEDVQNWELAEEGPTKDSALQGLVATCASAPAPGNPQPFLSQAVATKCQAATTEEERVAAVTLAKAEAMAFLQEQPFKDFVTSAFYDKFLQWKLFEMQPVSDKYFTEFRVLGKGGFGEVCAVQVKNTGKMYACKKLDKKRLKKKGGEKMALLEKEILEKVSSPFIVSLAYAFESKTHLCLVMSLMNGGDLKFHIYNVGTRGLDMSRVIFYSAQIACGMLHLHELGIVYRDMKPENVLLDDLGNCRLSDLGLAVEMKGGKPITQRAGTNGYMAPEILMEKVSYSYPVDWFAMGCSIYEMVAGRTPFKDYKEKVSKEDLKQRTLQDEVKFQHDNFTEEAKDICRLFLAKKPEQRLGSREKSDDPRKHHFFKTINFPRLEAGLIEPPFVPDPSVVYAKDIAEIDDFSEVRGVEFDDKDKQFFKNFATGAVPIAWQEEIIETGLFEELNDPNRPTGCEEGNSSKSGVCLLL
To be noted: at 0.1 µM.

Test [10] addresses T1, Rhodopsin kinase GRK7 (Homo sapiens). The note with it: at 1 µM.
Test [11] has as its target Serine/threonine-protein kinase MRCK alpha (Homo sapiens) (UniProt Q5VT25). The note with it: at 0.1 µM.
The target is the same in test [12]. To be noted: at 1 µM.
Test [13] addresses Serine/threonine-protein kinase MRCK beta (Homo sapiens) (UniProt Q9Y5S2). To be noted: at 0.1 µM.
Test [14] has the same target. To be noted: at 1 µM.
Test [15] concerns the target Ribosomal protein S6 kinase alpha-5 (Homo sapiens) (UniProt O75582). The note with it: at 0.1 µM.
For test [16] the target is unchanged. The note with it: at 1 µM.
In test [17] the target is Ribosomal protein S6 kinase alpha-4 (Homo sapiens) (UniProt O75676). The note with it: at 0.1 µM.
The target is the same in test [18]. To be noted: at 1 µM.
The target of test [19] is Ribosomal protein S6 kinase beta-1 (Homo sapiens) (UniProt P23443). The note with it: at 0.1 µM.
Test [20] shares this target. To be noted: at 1 µM.

Chain of Ribosomal protein S6 kinase alpha-5 (Homo sapiens) (O75582 whole entry, looked up): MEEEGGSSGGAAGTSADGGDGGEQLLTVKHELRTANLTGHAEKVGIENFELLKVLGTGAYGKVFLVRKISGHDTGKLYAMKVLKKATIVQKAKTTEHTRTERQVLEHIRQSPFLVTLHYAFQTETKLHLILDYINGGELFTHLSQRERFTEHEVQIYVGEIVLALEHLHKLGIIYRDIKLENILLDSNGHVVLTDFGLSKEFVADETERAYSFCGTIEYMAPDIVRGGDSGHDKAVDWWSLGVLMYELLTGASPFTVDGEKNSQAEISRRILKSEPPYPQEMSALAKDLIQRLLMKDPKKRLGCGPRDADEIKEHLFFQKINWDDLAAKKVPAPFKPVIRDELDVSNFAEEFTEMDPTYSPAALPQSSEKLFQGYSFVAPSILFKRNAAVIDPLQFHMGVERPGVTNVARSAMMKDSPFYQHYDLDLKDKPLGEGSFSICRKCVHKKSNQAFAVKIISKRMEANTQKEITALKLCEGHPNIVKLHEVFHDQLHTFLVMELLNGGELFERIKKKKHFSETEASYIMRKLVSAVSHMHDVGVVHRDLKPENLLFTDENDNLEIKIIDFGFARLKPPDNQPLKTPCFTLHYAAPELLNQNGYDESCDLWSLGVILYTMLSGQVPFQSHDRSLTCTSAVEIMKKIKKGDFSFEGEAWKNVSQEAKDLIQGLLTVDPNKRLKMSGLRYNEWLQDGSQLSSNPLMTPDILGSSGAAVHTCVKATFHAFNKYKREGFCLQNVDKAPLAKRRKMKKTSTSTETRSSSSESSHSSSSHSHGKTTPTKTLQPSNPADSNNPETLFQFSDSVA
Chain of RAC-alpha serine/threonine-protein kinase (Homo sapiens) (P31749 whole entry): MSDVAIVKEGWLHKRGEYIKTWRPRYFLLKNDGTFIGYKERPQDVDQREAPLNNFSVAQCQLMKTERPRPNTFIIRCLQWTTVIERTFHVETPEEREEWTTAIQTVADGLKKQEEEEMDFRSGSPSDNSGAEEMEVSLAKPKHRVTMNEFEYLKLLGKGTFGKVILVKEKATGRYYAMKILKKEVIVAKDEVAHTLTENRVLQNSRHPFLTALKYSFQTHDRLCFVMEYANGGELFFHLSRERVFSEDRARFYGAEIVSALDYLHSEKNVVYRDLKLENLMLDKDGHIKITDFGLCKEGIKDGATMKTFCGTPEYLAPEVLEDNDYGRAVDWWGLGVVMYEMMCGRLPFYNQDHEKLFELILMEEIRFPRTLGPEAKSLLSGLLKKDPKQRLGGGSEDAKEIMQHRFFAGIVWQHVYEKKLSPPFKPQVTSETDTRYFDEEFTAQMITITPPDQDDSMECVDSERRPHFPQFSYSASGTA
Chain of RAC-gamma serine/threonine-protein kinase (Homo sapiens) (Q9Y243 whole entry): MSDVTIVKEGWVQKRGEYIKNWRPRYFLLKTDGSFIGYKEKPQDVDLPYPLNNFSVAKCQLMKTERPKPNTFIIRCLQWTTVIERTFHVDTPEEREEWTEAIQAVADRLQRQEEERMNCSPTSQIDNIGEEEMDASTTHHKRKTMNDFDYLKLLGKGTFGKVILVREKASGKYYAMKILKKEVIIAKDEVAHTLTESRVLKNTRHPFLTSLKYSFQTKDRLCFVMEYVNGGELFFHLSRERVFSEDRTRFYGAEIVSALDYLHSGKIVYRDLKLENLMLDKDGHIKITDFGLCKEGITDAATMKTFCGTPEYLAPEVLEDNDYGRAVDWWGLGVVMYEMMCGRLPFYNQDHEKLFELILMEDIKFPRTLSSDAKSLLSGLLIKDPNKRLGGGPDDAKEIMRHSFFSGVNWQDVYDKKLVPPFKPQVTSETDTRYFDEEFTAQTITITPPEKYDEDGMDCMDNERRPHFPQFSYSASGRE
Chain of Ribosomal protein S6 kinase beta-1 (Homo sapiens) (P23443 whole entry, looked up): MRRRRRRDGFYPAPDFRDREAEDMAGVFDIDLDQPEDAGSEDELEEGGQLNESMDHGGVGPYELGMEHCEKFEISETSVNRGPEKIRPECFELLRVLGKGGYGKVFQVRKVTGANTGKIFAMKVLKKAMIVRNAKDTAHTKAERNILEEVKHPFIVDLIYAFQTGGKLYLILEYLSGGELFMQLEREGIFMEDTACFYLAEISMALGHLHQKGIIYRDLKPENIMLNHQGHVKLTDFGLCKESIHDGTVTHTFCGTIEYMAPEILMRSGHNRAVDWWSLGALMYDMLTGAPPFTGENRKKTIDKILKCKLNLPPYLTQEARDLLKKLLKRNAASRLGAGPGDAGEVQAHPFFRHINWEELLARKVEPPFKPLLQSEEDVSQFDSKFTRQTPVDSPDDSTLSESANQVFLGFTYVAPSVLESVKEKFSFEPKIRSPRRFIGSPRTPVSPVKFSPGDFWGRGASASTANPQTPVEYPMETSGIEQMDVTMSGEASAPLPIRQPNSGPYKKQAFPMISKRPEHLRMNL
Chain of RAC-beta serine/threonine-protein kinase (Homo sapiens) (P31751 whole entry): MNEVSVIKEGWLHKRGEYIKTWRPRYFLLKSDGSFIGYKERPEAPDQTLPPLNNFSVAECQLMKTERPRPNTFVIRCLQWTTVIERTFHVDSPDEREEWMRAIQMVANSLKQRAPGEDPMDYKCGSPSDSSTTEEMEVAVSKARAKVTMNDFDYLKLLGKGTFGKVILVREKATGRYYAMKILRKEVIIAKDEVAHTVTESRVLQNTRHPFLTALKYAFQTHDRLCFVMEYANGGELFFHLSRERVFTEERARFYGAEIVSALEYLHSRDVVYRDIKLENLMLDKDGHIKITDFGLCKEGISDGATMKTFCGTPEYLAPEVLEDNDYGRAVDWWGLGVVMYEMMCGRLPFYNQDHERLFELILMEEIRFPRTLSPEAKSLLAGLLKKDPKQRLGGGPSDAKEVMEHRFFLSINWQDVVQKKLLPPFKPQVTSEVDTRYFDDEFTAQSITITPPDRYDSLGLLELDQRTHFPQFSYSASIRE
Chain of Ribosomal protein S6 kinase alpha-4 (Homo sapiens) (O75676 whole entry, looked up): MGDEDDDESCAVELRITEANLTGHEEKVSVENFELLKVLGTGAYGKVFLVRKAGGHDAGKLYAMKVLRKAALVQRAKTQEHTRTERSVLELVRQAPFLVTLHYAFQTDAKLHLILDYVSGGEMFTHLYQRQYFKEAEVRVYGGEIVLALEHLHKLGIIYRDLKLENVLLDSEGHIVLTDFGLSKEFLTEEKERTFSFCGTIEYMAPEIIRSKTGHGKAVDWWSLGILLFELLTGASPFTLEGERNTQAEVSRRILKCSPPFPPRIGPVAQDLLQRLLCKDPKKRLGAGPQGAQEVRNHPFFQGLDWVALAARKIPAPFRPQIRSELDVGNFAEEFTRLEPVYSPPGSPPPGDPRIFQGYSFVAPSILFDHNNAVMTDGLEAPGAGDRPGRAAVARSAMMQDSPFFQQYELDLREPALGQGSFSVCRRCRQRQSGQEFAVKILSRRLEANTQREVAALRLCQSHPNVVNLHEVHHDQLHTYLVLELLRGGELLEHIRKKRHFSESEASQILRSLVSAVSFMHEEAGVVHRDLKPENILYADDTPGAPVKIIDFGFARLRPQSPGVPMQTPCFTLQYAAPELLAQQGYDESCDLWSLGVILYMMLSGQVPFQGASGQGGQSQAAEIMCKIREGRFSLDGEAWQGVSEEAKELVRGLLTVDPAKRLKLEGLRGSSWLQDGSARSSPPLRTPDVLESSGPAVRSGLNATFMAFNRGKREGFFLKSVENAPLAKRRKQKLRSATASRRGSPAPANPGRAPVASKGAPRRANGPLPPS
Chain of G protein-coupled receptor kinase 6 (Homo sapiens) (P43250 whole entry, looked up): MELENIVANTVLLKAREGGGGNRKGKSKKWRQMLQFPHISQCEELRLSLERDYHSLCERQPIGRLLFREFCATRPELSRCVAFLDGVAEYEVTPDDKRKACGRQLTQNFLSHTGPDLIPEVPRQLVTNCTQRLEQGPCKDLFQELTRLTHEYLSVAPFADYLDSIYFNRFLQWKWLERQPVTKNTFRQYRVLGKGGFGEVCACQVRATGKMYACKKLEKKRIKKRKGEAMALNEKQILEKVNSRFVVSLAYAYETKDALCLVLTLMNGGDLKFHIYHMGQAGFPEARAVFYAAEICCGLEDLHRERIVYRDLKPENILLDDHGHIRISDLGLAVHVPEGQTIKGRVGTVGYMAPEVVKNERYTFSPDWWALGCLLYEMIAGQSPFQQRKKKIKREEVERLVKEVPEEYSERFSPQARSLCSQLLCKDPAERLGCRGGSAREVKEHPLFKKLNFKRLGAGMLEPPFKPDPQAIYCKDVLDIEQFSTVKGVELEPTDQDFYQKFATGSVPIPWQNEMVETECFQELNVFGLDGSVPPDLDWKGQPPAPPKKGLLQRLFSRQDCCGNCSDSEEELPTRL

Regarding `CCc1nn2ncccc2c1-c1ccnc(NC2CC2)n1`, the inhibition was 0.3% in test [1]; 0.03% in test [2]; -0.16% in test [3]; 0.84% in test [4]; 0.81% in [5]; 0.1% in test [6]. Moreover, the inhibition was 3.01% in test [7]; 4.64% in [8]; 3.97% in test [9]; 1.72% in [10]; 3.74% in test [11]; 2.27% in test [12]. Also, the inhibition in [13] is 1.18%; in test [14] it was 2.16%; in [15], 0.41%; in [16], 1.19%; in [17] it was 1.26%; in test [18] it was 3.44%. In addition, the inhibition in test [19] is 1.12%; in [20], 2.51%.

Consider `CC(=O)NCc1cccc(C#Cc2cncnc2Nc2ccc(OCc3cccc(F)c3)c(Cl)c2)c1`, for which the inhibition in [1] is -0.84%; in test [2] it was -1.16%; in [3], -0.39%; in test [4] it was 0.71%; in test [5], 0.73%; in test [6] it was 0.47%. For the same compound, the inhibition in [7] is 1.84%; in test [8] it was 3.06%; in [9], -1.42%; in [10] it was 7.96%; in test [11] it was 0.23%; in test [12] it was -0.33%. For the same compound, the inhibition is 0.09% in test [13]; 1.09% in [14]; -4.98% in test [15]; -3.7% in test [16]; 0.45% in [17]; 4% in test [18]. Further, the inhibition in test [19] worked out at 0.26%; in [20], 0.74%.

Regarding `COc1ccc(-c2cc(-c3c[nH]nc3-c3ccccn3)ccn2)cc1`, the inhibition in test [1] is 0.93%; in test [2], 1.5%; in test [3], 2.54%; in test [4], 1.95%; in test [5], 1.66%; in [6], 1.52%. Also, the inhibition in [7] is 8.13%; in test [8], 8.91%; in test [9], 3.59%; in test [10] it was 6.26%; in test [11] it was -0.6%; in test [12], 3.02%. In addition, the inhibition in test [13] is -0.39%; in test [14], 0.6%; in test [15] it was 4.28%; in test [16], 4.22%; in [17], 3.45%; in test [18], 4.77%. Moreover, the figures for the inhibition in [19] and in test [20] were 2.32% and 3.73%, respectively.

For `COc1ccc2c(-c3ccnc(Nc4cccc(OC(F)(F)F)c4)n3)cnn2n1`, the inhibition in [1] came to 0.95%; in test [2], 0.97%; in test [3], 2.41%; in test [4], 1.51%; in test [5], 1.3%; in test [6], 1.57%. In addition, the inhibition in [7] is 4.64%; in [8], 5.84%; in [9] it was 5.16%; in test [10], 4.9%; in test [11], -0.42%; in test [12], 2.27%. For the same compound, the inhibition in [13] was 0.42%; in test [14], -0.61%; in test [15], 4.58%; in test [16] it was 4.54%; in [17], 2.99%; in test [18] it was 7.19%. The inhibition was found to be 3.11% in test [19] and 3.7% in [20].

On to `CCn1c(-c2nonc2N)nc2cnc(Oc3cccc(NC(=O)c4ccc(N(C)C)cc4)c3)cc21`, for which the inhibition amounted to 0.51% in [1]; 7.63% in test [2]; 0.71% in test [3]; 8.4% in [4]; 1.82% in test [5]; 10.2% in [6]. Also, the inhibition in [7] is 0.82%; in test [8], 2.85%; in test [9] it was 2.74%; in test [10], 4.11%; in test [11], 7.29%; in test [12] it was 53.4%. The inhibition worked out at 17% in [13]; 62.9% in test [14]; 60.2% in test [15]; 80.5% in test [16]; 61.2% in [17]; 79% in test [18]. Besides, the inhibition came out at 71.7% in test [19] and 90.4% in test [20].

On to `[O-][S+]1CCN(Cc2ccc(-c3ccc4ncnc(Nc5ccc(OCc6cccc(F)c6)c(Cl)c5)c4c3)o2)CC1`, for which the inhibition was found to be 2.98% in test [1]; 0.19% in [2]; 3.72% in test [3]; 3.57% in test [4]; 2.4% in test [5]; 2.54% in test [6]. Besides, the inhibition in test [7] is 3.23%; in [8], 4.79%; in test [9], 9.08%; in test [10], 2.57%; in [11], -1.31%; in [12], -1.3%. The inhibition in test [13] is -0.28%; in test [14], -0.43%; in test [15] it was 3.5%; in test [16] it was 3.71%; in test [17] it was 3.38%; in test [18] it was 4.98%. Besides, the inhibition in test [19] is 2.86%; in test [20], 3.84%.

With `CC(C)COC(=O)c1ccc2c(c1)/C(=C/Nc1ccc(S(N)(=O)=O)cc1)C(=O)N2`, the inhibition in test [1] stood at 1.6%; in [2], 2.22%; in test [3], 0.67%; in test [4], 1.73%; in test [5], 1.5%; in test [6], 6.82%. For the same compound, the inhibition in [7] was 1.33%; in [8], 10.1%; in test [9] it was -4.26%; in test [10] it was 9.41%; in test [11], 3.02%; in test [12], 6.98%. Besides, the inhibition in test [13] was found to be 3.62%; in test [14] it was 12.7%; in test [15], 3.88%; in test [16], 11.6%; in test [17] it was 5.45%; in test [18], 20.9%. Besides, the inhibition amounted to 3% in test [19] and 18.1% in [20].
